Screen size: about 190,000 compounds; about 240 (0.13%) were called active. No stated cut-off is given here; in the data, active means inhibition above about 40%. Only a selection was taken, and actives are over-represented in it overall.

Chain of Bcl-2-related protein A1 (Homo sapiens) (Q16548 whole entry, looked up): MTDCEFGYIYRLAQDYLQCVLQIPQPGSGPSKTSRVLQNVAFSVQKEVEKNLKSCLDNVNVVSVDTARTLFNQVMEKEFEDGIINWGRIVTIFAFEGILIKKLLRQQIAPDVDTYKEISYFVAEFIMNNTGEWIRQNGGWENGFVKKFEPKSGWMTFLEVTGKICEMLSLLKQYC

The test has as its target Bcl-2-related protein A1 (Homo sapiens) (UniProt Q16548). In words: inhibitors of Bim binding to Bfl-1, primary screen, biochemical, multiplexed, bead-based flow cytometry (AID 1008).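 Further: 0% = wells without compound plus tracer and 100% = blocker peptide.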 The conditions noted are these: Bim-Bfl-1 binding inhibition, at 10 µM, stronger effect = higher value. (Flow cytometry measures light scatter and fluorescence of single cells or particles in a stream.)
Take `CSCc1cc(N(C)C)nc(SCc2ccc(Cl)cc2Cl)n1`: the inhibition was 52% (active).

In the case of `Cc1ccc(CC(=O)Nc2ccc(OC(F)F)c(Cl)c2)cc1C`, the inhibition is -6% (inactive).

Take `O=S(=O)(c1ccc(-c2ccccc2)cc1)N1CCCC1`: the inhibition is -7% (inactive).

Consider `CC(C)C(C)(C#N)NC(=O)CSc1nc2scc(-c3ccccc3)c2c(=O)[nH]1` (stereo not drawn), for which the inhibition was 3% (inactive).

As to `COc1ccc(S(=O)(=O)N2CCCCCC2)cc1C(=O)OCC(=O)Nc1cc(C)on1`, the inhibition was -1% (inactive).

Turning to `Nc1nc(-c2sc3nc4c(cc3c2N)CCCC4)nc(N2CCOCC2)n1`, the inhibition is -5% (inactive).

In the case of `Cc1cc(NC(=O)CSc2nnc(Nc3ccccc3F)s2)no1`, the inhibition is -8% (inactive).

With `C=CCNc1nc(Nc2ccc(Cl)cc2)nc(OC)n1`, the inhibition was -6% (inactive).

Consider `COC(=O)c1cc2occc2n1Cc1nc(-c2ccccc2C)oc1C`, for which the inhibition was 0% (inactive).

Take `CCc1ccccc1NC(=O)CN(c1ccc(OC)cc1OC)S(=O)(=O)c1ccccc1[N+](=O)[O-]`: the inhibition was -12% (inactive).

In the case of `Cc1cccc(CSc2nc3c(c(=O)n2C)SCC3)c1`, the inhibition was -2% (inactive).

On to `C=CCOCCN(C)C1=NS(=O)(=O)c2ccccc21`, for which the inhibition is -4% (inactive).

In the case of `CCOC(=O)CSC1=N/C(=C/c2ccc(-n3cncn3)cc2)C(=O)N1C(C)=O`, the inhibition is -5% (inactive).

On to `Fc1ccc(COc2cccc(-c3n[nH]c(=S)o3)c2)cc1`, for which the inhibition is 5% (inactive).

For `CC1CCN(C2=NC(=O)/C(=C/c3cn[nH]c3-c3ccccc3)S2)CC1`, the inhibition is -13% (inactive).

Take `CCOC(=O)CNC(=O)/C(=C\c1ccc(F)cc1)NC(=O)c1ccccc1`: the inhibition is -7% (inactive).

For `CC1(c2ccccc2)CC(C)(C)N(C(=O)c2cc([N+](=O)[O-])cc([N+](=O)[O-])c2)c2ccccc21` (stereo not drawn), the inhibition is -1% (inactive).

Consider `O=C(Cc1ccc(F)cc1)N/N=C/c1ccc2c(c1)OCO2`, for which the inhibition is -2% (inactive).

For the molecule `CCOc1ccc(C(CC(=O)O)n2cnnn2)cc1OC` (stereo not drawn), the inhibition is -4% (inactive).

Turning to `C=CCOC(=O)C1=C(C)N=C2SCCC(=O)N2C1/C=C/c1ccccc1OC` (stereo not drawn), the inhibition is -9% (inactive).

In the case of `Cc1ccc(/C=C/C(=O)Nc2ccc([N+](=O)[O-])c(NC(=O)/C=C/c3ccc(C)o3)c2)o1`, the inhibition is 40% (active).

Consider `O=C(/C=C/c1ccc(Cl)cc1)N1CCN(c2ccccc2[N+](=O)[O-])CC1`, for which the inhibition is 2% (inactive).

Consider `CC(=O)Nc1ccc(NC(=O)COc2ccc(S(=O)(=O)NC(C)c3ccccc3)cc2)cc1` (stereo not drawn), for which the inhibition is -5% (inactive).

Regarding `Cc1csc(Nc2ccc(Cl)cc2)[n+]1-c1ccc(Cl)cc1`, the inhibition is 5% (inactive).

In the case of `O=C(CCN1C(=O)c2ccccc2C1=O)C1=NN[C@@H]2C(=O)N(c3ccc(F)cc3)C(=O)[C@H]12`, the inhibition is -9% (inactive).

As to `CCc1ccc(C2C(C#N)=C(N)N(N(C)C)C3=C2C(=O)CCC3)s1` (stereo not drawn), the inhibition is 0% (inactive).

In the case of `COc1cc2sc(C)nc2cc1C`, the inhibition was 2% (inactive).

In the case of `Cc1c(C(=O)c2cccc([N+](=O)[O-])c2)c2ccccn2c1CCC#N`, the inhibition is -8% (inactive).

On to `O=C(Nc1cccnc1)c1ccc(Cl)cc1[N+](=O)[O-]`, for which the inhibition is -1% (inactive).

On to `CCC(C)(C)NC(=O)CN(C(=O)C(=O)Nc1ccc2c(c1)OCCO2)C(C)(C)CC`, for which the inhibition is 3% (inactive).

Take `CC1(C)CC(=O)c2ccc(O)cc2O1`: the inhibition was -4% (inactive).

As for `Cc1ccc(/C=N/NC(=O)CNC(=O)COc2ccccc2)o1`, the inhibition is -12% (inactive).

`O=C(NCc1ccccn1)c1ccc2nc(-c3ccco3)c(-c3ccco3)nc2c1`: the inhibition is 43% (active).

For `C=CS(=O)c1sc(Cl)c(N2CCOCC2)c1[N+](=O)[O-]` (stereo not drawn), the inhibition was 57% (active).

On to `COC(=O)COc1ccc(C2NC(=O)NC(C)=C2C(=O)NCc2ccccc2)cc1OC` (stereo not drawn), for which the inhibition was -9% (inactive).

On to `COc1cccc(-n2c(=S)sc3c(=O)n(-c4ccccc4OC)c(SCC4OCCO4)nc32)c1`, for which the inhibition was -3% (inactive).

With `CC1CCCN(S(=O)(=O)c2ccc(N(C(=O)c3cnccn3)C(C(=O)NC3CCCCC3)c3cccs3)cc2)C1` (stereo not drawn), the inhibition was -2% (inactive).

For `CCOc1ccccc1/C=N/NC(=O)CNC(=O)COc1ccccc1`, the inhibition is 54% (active).

In the case of `COC(=O)c1cc2c(ccn2C)n1C`, the inhibition was -5% (inactive).

In the case of `Cc1cc(Cl)ccc1NC(=S)N1CCC(C(N)=O)(N2CCCCC2)CC1`, the inhibition was 0% (inactive).

On to `C=CCc1ccccc1OCC(=O)N/N=C/c1ccccc1OCC`, for which the inhibition is -1% (inactive).

For the molecule `O=C(O)CSc1nccc2ccccc12`, the inhibition is 5% (inactive).

For `CCc1cccc(CC)c1NC(=S)NCc1ccc2[nH]c(C)cc2c1`, the inhibition was -2% (inactive).

Take `CNC(=S)N1CCC(NC(=O)C(Cc2ccc(F)cc2)NC(C)=O)CC1` (stereo not drawn): the inhibition was -2% (inactive).

In the case of `CSCc1cc(N2CCOCC2)nc(SCc2ccc(Cl)cc2Cl)n1`, the inhibition was -15% (inactive).

Regarding `O=C1C=CC(=O)N1c1ccc(N2CCCCC2)cc1`, the inhibition is 11% (inactive).

Consider `CCOC(=O)C1(CC2CCCCO2)CCN(Cc2nc(-c3cccs3)oc2C)CC1` (stereo not drawn), for which the inhibition was -5% (inactive).

As for `Cn1nnnc1SCC(=O)NNC(=O)c1ccc(Br)cc1`, the inhibition was -10% (inactive).

For `Cc1cc(C(=O)NNC(=O)c2cccc(S(=O)(=O)N3CCOCC3)c2)c2ccccc2n1`, the inhibition is -6% (inactive).

For the molecule `CN(C)/N=C/c1cc(Cl)cc([N+](=O)[O-])c1O`, the inhibition was 0% (inactive).

`CCOC(=O)Cc1csc(NC(=O)COc2ccc3c(C)cc(=O)oc3c2)n1`: the inhibition is -4% (inactive).

For `O=[N+]([O-])c1c(NCCO)cc(Sc2nc3ccccc3s2)c2nonc12`, the inhibition is 56% (active).

For the molecule `C/C(=N/NS(=O)(=O)c1ccccc1)c1ccc(NC(=O)C(F)(F)F)cc1`, the inhibition was -2% (inactive).

As for `O=C(CN1CCCCCC1)NCCN1C(=O)S/C(=C\c2ccccc2Cl)C1=O`, the inhibition was -4% (inactive).

Take `Cc1cc(/C=N/NC(N)=O)c(C)n1C1CCCCC1`: the inhibition is 16% (inactive).

Regarding `Cc1ccc(NC(=O)c2ccn(C(=O)Nc3ccccc3)n2)c(C)c1`, the inhibition is -2% (inactive).

Consider `CN1CCN(NC(=O)c2ccc(S(=O)(=O)N3CCCCCC3)cc2)CC1`, for which the inhibition is -2% (inactive).

With `CCc1ccc(NC2Nc3cc(C)nn3S2)cc1` (stereo not drawn), the inhibition is -1% (inactive).

Regarding `Cc1oc2c(c1C(=O)N1CCOCC1)C(=O)c1ccccc1C2=O`, the inhibition was -1% (inactive).

For the molecule `CC(OC(=O)c1ccccc1OCc1ccc(Cl)cc1)C(N)=O` (stereo not drawn), the inhibition is -4% (inactive).

As for `Cn1c(=O)c([N+](=O)[O-])c(Oc2ccccc2)c2ccccc21`, the inhibition is 0% (inactive).

In the case of `O=C(C1CCCO1)N1CCN(C(=S)NC2CC2)CC1` (stereo not drawn), the inhibition is -4% (inactive).

In the case of `COc1cc(C(=O)NNC(=O)c2ccc(S(=O)(=O)N3CCCCC3)cc2)cc(OC)c1OC`, the inhibition was 7% (inactive).

`CC1Cc2ccccc2N1C1=CC(=O)CC(C)(C)C1` (stereo not drawn): the inhibition was -4% (inactive).

Turning to `N=c1c2c3c(sc2ncn1N)CCCC3`, the inhibition was -7% (inactive).

On to `Cc1cc([N+](=O)[O-])ccc1NC1CCCC1`, for which the inhibition is -7% (inactive).

Consider `C/C(CC(=O)Nc1cccc(F)c1)=N\NC(=O)C(=O)NC1CCCCC1`, for which the inhibition was 0% (inactive).

Take `O=C(c1cc(=O)c2ccccc2o1)N1CCN(c2ccccc2)CC1`: the inhibition is 0% (inactive).

Consider `Cc1ccc(NC(=S)N(CCN2CCCCC2)Cc2ccco2)cc1C`, for which the inhibition is -3% (inactive).

Turning to `Cc1cc(CNCc2c(C(=O)N(C)Cc3ccccc3)nc3ccccn23)nn1C`, the inhibition was -6% (inactive).

For the molecule `Cc1cccc2cc(CN(C(=O)c3cccs3)c3ccccc3)c(=O)[nH]c12`, the inhibition was -5% (inactive).

Regarding `O=C(O)c1cccc(S(=O)(=O)Nc2ccc(O)cc2Sc2nc3ccccc3s2)c1`, the inhibition is 7% (inactive).

For the molecule `Cc1cc(Cl)c(S(=O)(=O)NCC2CCCO2)cc1OCC(N)=O` (stereo not drawn), the inhibition is 48% (active).

As to `CC1(C)C2CCC1(C)C(OC(=O)c1ccc(O)cc1)C2` (stereo not drawn), the inhibition is 2% (inactive).

For the molecule `Cc1nnc(-c2ccc(Oc3ccc(C)c(C)c3)c([N+](=O)[O-])c2)o1`, the inhibition is 9% (inactive).

As for `O=C(CCN1C(=O)c2ccncc2C1=O)Nc1cc(F)ccc1F`, the inhibition is -8% (inactive).

With `C=CCn1c2ccccc2c2nnc(SCc3[nH]c(=O)[nH]c3C(=O)CCCCC(=O)OCC)nc21`, the inhibition is 16% (inactive).

As to `CN(CCN1CCOCC1)Cc1nc(-c2ccc3c(c2)OCO3)no1`, the inhibition was -5% (inactive).

In the case of `O=c1[nH]c2ccccc2n2c(-c3ccccc3)nnc12`, the inhibition was 54% (active).

Turning to `CC(=O)Nc1cccc(/C(C)=N/NC(=O)c2c(-c3ccccc3Cl)noc2C)c1`, the inhibition was 0% (inactive).

Consider `CCOC(=O)N1CCC(NC(=O)C(NS(=O)(=O)c2ccc3c(c2)CCN3C(=O)CC)C(C)C)CC1` (stereo not drawn), for which the inhibition is -4% (inactive).

For `Cc1ccc2c(c1)C1CN(C)CCC1N2C(=S)Nc1ccc(OC(F)F)cc1` (stereo not drawn), the inhibition is -7% (inactive).

Turning to `CCOC(=O)c1cc2c(nc1NC(=S)Nc1ccccc1)CC(C)(CC)OC2` (stereo not drawn), the inhibition was -11% (inactive).

`COc1ccc(CN2CCNC(=O)C2CC(=O)N(C)Cc2ccccn2)cc1OC` (stereo not drawn): the inhibition is -2% (inactive).

For the molecule `O=C(NNC(=O)C1C2CCC(C2)C1C(=O)O)c1ccc(Cl)cc1` (stereo not drawn), the inhibition was -8% (inactive).

Consider `CC(=O)c1ccc(N2CCN(C(=O)c3ccc4nc[nH]c4c3)CC2)cc1`, for which the inhibition is 0% (inactive).

Turning to `O=C(NCc1ccccn1)c1cc(-c2ccccc2Cl)on1`, the inhibition is 0% (inactive).

In the case of `OCCC1CN(Cc2ccc3nsnc3c2)CCN1C1CCCC1` (stereo not drawn), the inhibition was -8% (inactive).

On to `COC(=O)Cn1cc(/C=C/[N+](=O)[O-])c2ccccc21`, for which the inhibition is 4% (inactive).

As to `CCOc1cc(CNn2c(C)nnc2SCC(=O)NC(C)(C)C)ccc1OCC(=O)NC(C)(C)C`, the inhibition was -7% (inactive).

On to `Cc1n[nH]c(=O)n1-c1ccc(C(C)C)cc1`, for which the inhibition is -5% (inactive).

Take `CCc1ccc(NC(=O)C(=O)N/N=C(\C)CC(=O)NCCOC)cc1`: the inhibition was -3% (inactive).

On to `CCOC(=O)c1sc(-c2cccc([N+](=O)[O-])c2)cc1N`, for which the inhibition is -1% (inactive).

With `CCc1nnc(NS(=O)(=O)c2ccc(NC(=S)NC(=O)/C=C/c3cccs3)cc2)s1`, the inhibition was 1% (inactive).

Regarding `CCC(=O)c1ccc(OCC(O)Cn2nc(C)c(C(C)=O)c2C)cc1` (stereo not drawn), the inhibition is 0% (inactive).

Turning to `CN1CCN(c2nc(Nc3ccc(O)cc3)nc3ccccc23)CC1`, the inhibition was -5% (inactive).

Turning to `Cc1ccnc(NC(=O)c2ccco2)n1`, the inhibition is -3% (inactive).

As for `CC(C)n1c(O)c(N=Nc2ccccn2)c2ccccc21`, the inhibition was -1% (inactive).

As a reminder, the inhibition is the drop in the measured response relative to a control, in per cent.

Source of the values: PubChem BioAssay AID1008 (NMMLSC, 2008).
